# BAZ2B inh: blocks human BAZ2B | AlphaScreen BAZ2B-H3K14Ac peptide displacement | AID 504333 | Potency, µM (highest dose often 114 µM), inactives show at the highest dose activity change, negative = inhibition, most hits filed as inhibitors | Q9UIF8 | 360,000 tested, 4.4% active; further: on the % scale 0 is the no-effect control and ±100 the full control effect; nearly all actives have a fitted effect of over 60% in size
#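 Complex of BAZ2B and biotin-H3K14Ac (50 nM apiece) forms over 30 min at RT, then faces library compounds up to 110 uM for another 30 min; AlphaScreen beads added, 20 min dark incubation, luminescence read.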
# HP1b binding inh: blocks HP1-beta chromodomain binding to methylated histone tails | P83916 | AlphaScreen HP1-beta / biotin-H3K9me3 peptide binding | Potency, µM (top dose mostly 114 µM), without a hit: top-dose activity change, negative = inhibition, actives largely listed as inhibitors | 390,000 tested, 0.56% active | AID 540317; further: nearly all actives have a fitted effect of over 70% in size
#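 AlphaScreen: HP1-beta (50 nM) preformed 30 min with biotin-H3(1-18)K9me3 peptide (50 nM) in PBS pH 7.4, 0.01% Tween-20. Compound added for 30 min at RT, then streptavidin donor/nickel chelate acceptor beads (10 ug/mL) for 30 min.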
# G9a block: inhibitors of human histone lysine methyltransferase G9a | AID 504332 | Potency, µM (highest dose often 102 µM), for inactives: at the top dose activity, negative = inhibition, actives largely listed as inhibitors | G9a H3K9 monomethylation, AlphaScreen, 2 h | 350,000 tested, 8.8% active; further: on the % scale 0 is the no-effect control and ±100 the full control effect; nearly all actives have a fitted effect of over 75% in size
#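 Using a bead-based AlphaScreen, monomethylated H3K9 product from 2 h room-temperature reactions (G9a 20 nM, peptide 500 nM, SAM 20 uM) was detected with 0.5 ug/mL rabbit anti-H3K9me1 antibody.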
# L3MBTL1 block: blocks human L3MBTL1; AlphaScreen L3MBTL1–H3K9me1 peptide binding; Potency, µM (titrated, usually from 57.1 µM), for the others: top-dose activity, negative = inhibition, actives largely listed as inhibitors; 230,000 tested, 0.66% active; further: on the % scale 0 is the no-effect control and ±100 the full control effect; nearly all actives have a fitted effect of over 60% in size
#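 Read-out is AlphaScreen signal from streptavidin donor and nickel chelate acceptor beads (10 ug/mL final each) bridging L3MBTL1 (50 nM) and biotinylated K9-monomethylated H3(1-15) peptide (75 nM), after 30 min compound exposure at room temperature.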
# JMJD2A Tudor inh: blocks the human JMJD2A Tudor domain. O75164. AlphaScreen JMJD2A-Tudor / H3K4me3 peptide binding. Potency, µM (top dose mostly 114 µM), for inactives: at the top dose activity change, negative = inhibition, most hits filed as inhibitors. 390,000 tested, 4.4% active; further: on the % scale 0 is the no-effect control and ±100 the full control effect; nearly all actives have a fitted effect of over 50% in size
# Target sequence (O75164 whole entry, looked up, the tested form may be a part): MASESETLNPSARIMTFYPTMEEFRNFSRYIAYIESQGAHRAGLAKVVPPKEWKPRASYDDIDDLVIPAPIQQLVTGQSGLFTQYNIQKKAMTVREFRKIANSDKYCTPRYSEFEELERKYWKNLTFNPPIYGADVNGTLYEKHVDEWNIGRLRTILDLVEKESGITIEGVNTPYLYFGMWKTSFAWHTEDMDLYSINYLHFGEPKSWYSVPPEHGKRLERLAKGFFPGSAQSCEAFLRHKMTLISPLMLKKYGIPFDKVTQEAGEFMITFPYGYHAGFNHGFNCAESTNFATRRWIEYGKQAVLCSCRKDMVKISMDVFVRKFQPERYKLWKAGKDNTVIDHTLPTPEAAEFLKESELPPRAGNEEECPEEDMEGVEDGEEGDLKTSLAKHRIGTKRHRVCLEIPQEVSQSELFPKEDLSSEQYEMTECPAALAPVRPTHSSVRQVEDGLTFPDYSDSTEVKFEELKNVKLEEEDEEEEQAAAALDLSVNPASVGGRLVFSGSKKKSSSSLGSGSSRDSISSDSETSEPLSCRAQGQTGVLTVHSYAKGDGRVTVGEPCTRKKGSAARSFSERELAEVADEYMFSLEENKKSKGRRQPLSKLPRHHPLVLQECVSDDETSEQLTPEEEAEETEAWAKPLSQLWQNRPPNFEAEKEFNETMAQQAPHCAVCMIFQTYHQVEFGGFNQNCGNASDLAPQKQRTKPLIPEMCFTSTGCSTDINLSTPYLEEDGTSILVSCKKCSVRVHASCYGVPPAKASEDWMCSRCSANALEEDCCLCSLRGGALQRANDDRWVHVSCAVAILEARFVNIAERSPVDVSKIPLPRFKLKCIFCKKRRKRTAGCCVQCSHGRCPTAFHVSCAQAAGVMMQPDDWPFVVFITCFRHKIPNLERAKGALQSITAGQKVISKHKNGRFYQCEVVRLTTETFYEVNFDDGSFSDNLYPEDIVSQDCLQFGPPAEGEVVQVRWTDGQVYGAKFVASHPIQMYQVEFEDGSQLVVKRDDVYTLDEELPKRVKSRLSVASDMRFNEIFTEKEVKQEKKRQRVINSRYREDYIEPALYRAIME
# Numbers without * were called inactive; ? = inconclusive; nt = no result given; [ ] = remark or other dose. An excerpt weighted towards active compounds, which were near 11% of everything screened. The call rests on the fitted dose curve; in most records, active means well fitted inhibition curve with a large enough effect; inconclusive means small, poorly fitted or top-dose-only effect; inactive means no such curve, though single readings can be large or run the other way. Potency means the concentration at half of the fitted maximal effect.
SMILES,BAZ2B inh,HP1b binding inh,G9a block,L3MBTL1 block,JMJD2A Tudor inh
Nc1nc(NCc2ccco2)nc(N2CCCCCC2)c1[N+](=O)[O-],50µM*,?,?,-5%,56µM*
O=C(c1cccc(N2C(=O)C3C4C=CC(C4)C3C2=O)c1)N1CCCCCC1 (centres undefined),2%,19%,1.3µM*,nt,-1%
Cc1cc(C(=O)CN2C(=O)C(=O)N(Cc3ccccc3)C2=O)c(C)n1-c1ccccc1F,-17%,3%,-4%,-9%,-18%
COc1cc2ccccc2cc1C(=O)N1CCN(c2nc3ccc(F)cc3s2)CC1,-29%,-2%,-7%[59 µM],nt,-33%
COc1cc(OC)c2c(-c3ccccc3)cc(=O)oc2c1C(CCN1CCCC(C)C1)c1ccc2c(c1)OCO2 (centres undefined),?,-36%,-26%[59 µM],nt,40µM*
Cc1cc(-c2ccccc2)nc2cc(C(=O)NCc3ccco3)nn12,50µM*,-2%,50µM*,nt,?
Cc1ccc(-n2cccc2/C=C2/C(=N)N3C(=NC2=O)SN=C3S(C)(=O)=O)cc1Cl,45µM*,-35%,50µM*,?,45µM*
Cc1ccc(-c2c(C)n3c4c(=O)n(C)c(=O)n(C)c4nc3n2CCCO)cc1,?,7%,?,nt,-33%
c1nc(N2CCC(N3CCCC3)CC2)c2cc(-c3ccc4c(c3)OCO4)ccc2n1,nt,nt,nt,nt,-13%
CC(C)c1ccc(NC(=O)c2cccn2-c2nnc(N3CCCCC3)s2)cc1,?,-14%,-41%[59 µM],nt,-28%
COc1ccccc1CCNC(=O)C(C)Sc1nc(-c2ccccc2)cc(C(F)(F)F)n1 (centres undefined),-2%,36%,7%[59 µM],nt,-12%
O=C(O)c1cccc(NC(=O)c2ccc(COc3ccc(Cl)cc3)cc2)c1,-21%,11%,-32%,1%,-24%
CC(=O)c1sc(NC(=O)C2CC(=O)N(Cc3ccco3)C2)nc1-c1ccccc1 (centres undefined),?,?,50µM*,-21%,?
Cc1cc(C)n2ncc(C(=O)Nc3ccc4c(c3)CCC4)c2n1,nt,nt,nt,nt,-9%
CCOCCOC(=O)CCSc1n[nH]c(=O)[nH]c1=O,-4%,27%,50µM*,3%,-11%
Cc1cc2c(=Cc3ccc(N(C)C)cc3)c3ccccc3n2[n+]1C,nt,32µM*,nt,nt,45µM*
CSC1=NC2C(N1)N(C)C(=O)N2C (centres undefined),35µM*,30%,7.9µM*,nt,-15%
Oc1ccccc1C=NN=Cc1c(O)ccc2ccccc12,nt,47%,nt,nt,-5%
COC(=O)c1ccc2c(=O)n(CCCN3CCOCC3)c(=S)[nH]c2c1,-3%,21%,?,4%,-34%
COc1cccc(C(=O)N2c3nc(-c4ccco4)nn3C3(CCCCC3)[C@@H]3CCCC[C@@H]32)c1,?,22%,18µM*,nt,-24%
COc1cc(-c2nc(S(=O)(=O)c3ccc(C)cc3)c(N3CCOCC3)o2)cc(OC)c1OC,?,2%,?,-5%,?
COc1ccc(OC)c(/C=N/NC(=O)c2cc[n+](CC(=O)c3ccccc3)cc2)c1,-10%,31%,79µM*,nt,-24%
CCOc1ccc(-n2c(Cc3cc(=O)[nH]c(=O)[nH]3)nnc2SCC(=O)OC)cc1,6%,8%,?,-1%,-20%
Cc1cccc2c(N)c3c(nc12)N(C)CC3,50µM*,-20%,50µM*,nt,18µM*
COc1ccc(Cl)cc1NC(=O)CSC1=Nc2ccccc2C2=NC(CC(=O)NCc3ccc4c(c3)OCO4)C(=O)N12 (centres undefined),?,13%,-46%[59 µM],nt,-16%
SMILES,BAZ2B inh,HP1b binding inh,G9a block,L3MBTL1 block,JMJD2A Tudor inh
Cn1nnnc1SC1CC(=O)N(c2ccccc2)C1=O (centres undefined),-3%,-15%,-37%[12.7 µM],3%,-22%
Cc1cc(NS(=O)(=O)c2ccc(NC(=O)CSc3nc4ncc(Cl)cc4[nH]3)cc2)nc(C)n1,-3%,35%,45µM*,3%,-8%
CCOC(=O)c1c(-c2ccc(C)cc2)csc1NC(=O)c1ccc(C(C)(C)C)cc1,-9%,25%,-11%[59 µM],nt,-11%
CCOc1ccc(NC(=O)CN(C)C(=O)c2ccccc2CCc2ccccc2)cc1OCC,-3%,40%,56µM*,-6%,-33%
COc1cc(C(=O)Nc2nc3c(s2)Cc2c(Br)ccc(OC)c2-3)cc(OC)c1OC,-3%,16%,0%[59 µM],nt,-26%
COCCN(C(=O)CSc1nnc(-c2ccccc2F)n1N)c1c(N)n(Cc2ccccc2)c(=O)[nH]c1=O,1%,18%,nt,nt,-3%
CCOC(=O)c1cc(-c2ccccc2)nn1CCC#N,5%,32%,10%,-6%,-19%
COc1ccc(NC(=O)Cn2c(=O)n(-c3cccc(C(F)(F)F)c3)c(=O)c3sccc32)cc1,-2%,28%,-1%[59 µM],nt,6%
Cc1cc(-c2n[nH]c(=S)n2-c2ccccc2)nn1C,-11%,26%,8.9µM*,0%,3.2µM*
OCCN1CCN(CC(O)COC(c2ccc(F)cc2)c2ccc(F)cc2)CC1 (centres undefined),40µM*,?,-14%,nt,7.1µM*
O=C1CC(c2ccccc2)Cc2[nH]c(=O)c(-c3nc(-c4ccc(Cl)c(Cl)c4)cs3)cc21 (centres undefined),6%,36%,6%[59 µM],nt,1%
COc1ccc(OC)c(C(C[N+](=O)[O-])c2c(C)cc3ccccn23)c1 (centres undefined),?,?,45µM*,nt,?
CCC1CCCCN1C(=O)COc1ccc2c(c1)OCO2 (centres undefined),-22%,17%,71µM*,nt,-12%
Clc1cc(NCc2cccs2)ccc1N1CCOCC1,50µM*,-23%,11µM*,-6%,?
CCc1ccc(-n2nc(C)c3c(C)cc(=O)n(CC(=O)NCc4ccc(C)cc4)c32)cc1,0%,44%,8%[59 µM],nt,-22%
CC1(C)CC(=O)C2=C(C1)OC1=C(C(=O)CC(C)(C)C1)C2c1ccc(O)c([N+](=O)[O-])c1,-4%,23%,-27%,nt,-20%
CCc1ccccc1NC1=NCC(=O)N1Cc1ccccc1,79µM*,32%,45µM*,-25%,0%
C#CCOCCOCCOCCNc1nc(N2CCN(C(=O)C([C@@H](C)CC)n3cc(C(N)CO)nn3)CC2)nc(N2CCN(C(=O)[C@H](CCC(=O)O)n3cc(C(N)[C@H](C)CC)nn3)CC2)n1 (some centres undefined),35µM*,nt,?,nt,nt
Cc1nnc(C)n1/N=C/c1cccc([N+](=O)[O-])c1,-4%,35%,2%,25%,8%
CC12CCC(C(=O)OC3CCCCC3)(OC1=O)C2(C)C (centres undefined),-6%,30%,32%,-3%,14%
Oc1cc(CNC2CCCCC2)c(O)cc1CNC1CCCCC1,nt,14µM*,nt,nt,22µM*

# From PubChem
